From PubChem BioAssay AID624202 (National Center for Advancing Translational Sciences (NCATS), 2012)
In all, about 380,000 compounds went through this assay and about 4,000 (1.1%) were called active. Not shown: some 3% with an inconclusive outcome. Calls follow the shape of the dose curve; as a rule, active = well fitted activation curve with a large enough effect; inconclusive = small, poorly fitted or top-dose-only effect; inactive = no such curve, though single readings can be large or run the other way. Shown is part of a subset that was picked to be rich in actives. A call without a number means that no potency is given here.

Assay: qHTS Assay to Identify Small Molecule Activators of BRCA1 Expression; also: nearly all actives have a fitted effect of over 80% in size
Settings: MCF7-BRCA1-FFLuc reporter, luminescence, 48 h; series mostly up to 46.1 µM
In short: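 Quantitative HTS in MCF7 cells stably reporting BRCA1 expression via firefly luciferase. Compound treatment lasts 48 h at 37 °C in phenol-red free MEM. Activation is expressed relative to genistein at 10 microM and DMSO.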
Potency is read from the fitted curve at half-maximal effect.

| SMILES | Potency |
| --- | --- |
| Cc1ccccc1OCCSc1nc2ccc(NC(=O)c3ccco3)cc2s1 | inactive |
| O=C(NCc1csc(-c2cccs2)n1)C1CC1 | 11.2 µM (active) |
| COCCn1c(SCC(=O)c2cc(C)ccc2C)nc2cc(C(=O)NC3CCCC3)ccc2c1=O | inactive |
| Cc1noc(C)c1CSCC(=O)Nc1nc2ccc(Oc3ccccc3)cc2s1 | inactive |
| O=C(c1ccc2c(=O)n(Cc3ccco3)c(=S)[nH]c2c1)N1CCCC1 | inactive |
| CC(=O)c1ccc(NC(=O)CCc2nc(-c3ccc(C)cc3)no2)cc1 | inactive |
| O=C(CC(c1ccccc1)c1ccccc1)NCC(O)c1ccc([N+](=O)[O-])cc1 (stereo not given) | inactive |
| COc1ccc(-n2c(=O)c3ccccc3n(Cc3ccccc3Cl)c2=O)cc1 | inactive |
| OC[C@@H]1O[C@H](n2cnc3c(SCc4ccccc4)ncnc32)[C@H](O)[C@H]1O | inactive |
| Cc1cc(C)c2nc(NC(=O)C3CCCO3)sc2c1 (stereo not given) | 15.8 µM (active) |
| CCOc1cccc(OCCCOc2cccc3cccnc23)c1 | inactive |
| O=C(COC(=O)c1ccccc1OCCOc1ccccc1)Nc1cccc(Br)c1 | inactive |
| COc1ccc(CNc2nc(-c3ccc(Cl)cc3)cc(C(F)(F)F)n2)cc1 | inactive |
| O=C(C1CC1)N1CCc2cc(Br)cc(S(=O)(=O)N3CCN(c4ccccc4F)CC3)c21 | inactive |
| O=S(=O)(NCCOc1cccc2cccnc12)c1ccc(F)cc1 | inactive |
| COc1cc(CN(C(=O)c2ccccc2Br)c2ccccn2)cc(OC)c1OC | inactive |
| N#CC(=C1CCCC1)c1nc(-c2ccc(Cl)cc2)cs1 | 6.31 µM (active) |
| C/C(=N/NC(=S)Nc1ccccc1)c1ccc2c(c1)OCO2 | inactive |
| O=C(NCc1ccccc1Cl)C1CCCO1 (stereo not given) | inactive |
| CC(O)c1ccc(OCCN(C)c2ccccn2)cc1 (stereo not given) | 11.2 µM (active) |
| Cc1ccc2c(Cl)c(C(=O)NCCCn3ccnc3)sc2c1 | inactive |
| CC(C)(C)OC(=O)NCCCCCC(=O)N/N=C/c1coc2ccccc2c1=O | 11.2 µM (active) |

| SMILES | Potency |
| --- | --- |
| CC(=O)c1cc(C#N)c(SCC(=O)Nc2nccs2)nc1C | 2 µM (active) |
| Cc1ccc(NC(=O)Nc2cccnc2)cc1 | 12.6 µM (active) |
| Cc1nn(C(=O)c2c(F)cccc2F)c(C)c1S(=O)(=O)N1CCOCC1 | inactive |
| COc1cc(/C=C2\Oc3ccc(C#Cc4ccc(O)cc4)cc3C2=O)cc(OC)c1 | inactive |
| Cc1ccc(Cc2nc(-c3cccc(C)c3)no2)cc1 | 7.94 µM (active) |
| COc1ccc(S(=O)(=O)n2nc(C)c(S(=O)(=O)N3CCCCCC3)c2C)cc1 | inactive |
| Cc1ccccc1NC(=O)Cn1c(=O)n(CC2CCC(C(=O)NCCc3ccccc3)CC2)c(=O)c2ccccc21 (stereo not given) | inactive |
| Cc1nc(NC(=O)C23CCC(C)(C(=O)O2)C3(C)C)sc1C (stereo not given) | inactive |
| CCOC(=O)c1c(-c2ccc(OC)cc2)oc2ccc(OCc3ccc(C(=O)OC)cc3)cc12 | inactive |
| O=C(CSc1nc2ccccc2o1)N/N=C/c1ccccc1C(=O)O | inactive |
| c1csc(-c2nnc(COc3ncnc4sccc34)o2)c1 | inactive |
| O=C(Nc1ccc2nc(SCC(=O)N3CCc4ccccc43)sc2c1)c1ccccc1F | inactive |
| O=C(NC1CCCC1)c1cc(-c2ccccc2)on1 | inactive |
| O=C(NCc1ccco1)c1sc2cccc(F)c2c1Cl | inactive |
| Cc1cccc(C(=O)OC(C)CN2CCN(C)CC2)c1 (stereo not given) | 8.91 µM (active) |
| Cc1ccc(Cn2c(=O)n(CCCC(=O)NCc3ccccc3Cl)c(=O)c3ccccc32)cc1 | inactive |
| CC(C)C[C@H](NC(=O)NCCc1ccc(Cl)cc1)C(=O)O | inactive |
| COc1cccc(C(=O)c2sc3nc(-c4ccccc4)cc(C(F)(F)F)c3c2N)c1 | inactive |
| COc1ccc(C2=NN(C(=O)CSc3nc(=O)n4ccc(C)cc4n3)C(c3ccc(C)cc3)C2)cc1 (stereo not given) | inactive |
| CCOc1ccc(NC(=O)c2ccc(NC(=O)CN3C(=O)C(=O)N(CC(C)C)C3=O)cc2)cc1 | inactive |
| COc1ccc(C2CC(c3ccccc3)=NN2C(=O)c2ccc(Cl)c([N+](=O)[O-])c2)cc1 (stereo not given) | inactive |
| CCc1ccc(NC(=O)Cn2ncn3c(cc4ccccc43)c2=O)cc1 | inactive |

| SMILES | Potency |
| --- | --- |
| Cc1ccc(-c2nc(=N)sn2Cc2ccccc2)cc1 | inactive |
| CCCCCCC1(C)NC(c2ccc3c(c2)OCO3)=CC(c2ccccc2O)N1 (stereo not given) | inactive |
| O=C(CCS(=O)(=O)c1ccccc1)NC1CCCC1 | 10 µM (active) |
| COc1cc(Cl)c(C)cc1NC(=O)CN1CCCCCC1 | inactive |
| Cc1ccc(S(=O)(=O)c2c(Nc3cccc(Cl)c3)sc(C(=O)c3ccc4c(c3)OCO4)c2N)cc1 | inactive |
| CSc1ccccc1NC(=O)c1cc(C2CC2)on1 | inactive |
| C=COC(=O)N1CCN(/[N+]([O-])=N/Oc2ccc([N+](=O)[O-])cc2[N+](=O)[O-])CC1 | inactive |
| Cc1[nH]c2ccccc2c1C(=O)C(=O)N(C)c1ccccc1 | inactive |
| COc1ccc(Cc2nc3ccc(C(=O)NCc4ccc(OC)cc4OC)cc3o2)cc1 | inactive |
| O=CN1CCN(C(=O)c2ccc3c(c2)OCO3)CC1 | inactive |
| CC(C)(C)C(=O)Nc1ccc(-c2cn3cccnc3n2)cc1 | 2.82 µM (active) |
| CNC(=O)c1nnc(Cc2ccc(Cl)cc2)o1 | inactive |
| Cc1ccc2c(c1)N(CC(=O)NCC1CCCO1)C(=O)CO2 (stereo not given) | inactive |
| COc1ccc(NC(=O)Cn2c(=O)cc(C)c3c(C)nn(-c4cccc(Cl)c4C)c32)cc1OC | inactive |
| CCc1nc2c(cnn2-c2ccc(C)cc2)c(=O)n1-c1ccc(C)cc1 | inactive |
| Cc1cccc(N2O[C@H]3C=CC2CCCC3)n1 | inactive |
| CCC(CC)NC(=O)CSc1nnc(-c2c[nH]c3ccccc23)o1 | inactive |
| CCn1c(=O)c2cc(C(=O)NCCc3ccc(Cl)cc3)sc2c2ccccc21 | inactive |
| CCc1nnc(NC(=O)CCC(=O)NCc2ccccc2OC)s1 | inactive |
| O=[N+]([O-])c1cccc(/C=N/Nc2ncc(Br)cn2)c1 | 4.47 µM (active) |
| Cc1cc(C(=O)NCCc2ccc(Cl)cc2)c(C)o1 | 8.91 µM (active) |
